This is a sample that favours compounds with a hit; in the whole collection about 6.6% have one here.
KB-3-1 tox: kills parental KB-3-1 adenocarcinoma cells; 400,000 compounds, 1.4% hits; Potency, µM (doses to about 46.1 µM), usual class: cytotoxic; KB-3-1 viability, CellTiter-Glo ATP luminescence, 72 h; note: % is set by controls: 0 for no effect and ±100 for the full control effect; nearly all actives have a fitted effect of over 60% in size
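Cells are dispensed, compounds pinned in, plates held at 37 °C for 72 h, then CellTiter-Glo is added and luminescence read after 10 minutes. Cell line: parental KB-3-1 in phenol-red-free DMEM, 10% FBS.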
HT1080-NT tox: kills 2HG-producing HT-1080-NT fibrosarcoma cells. HT-1080-NT fibrosarcoma viability, CellTiter-Glo ATP luminescence, 48 h. Potency, µM (titrated, usually from 46.1 µM), inactives show at the highest dose activity, negative = less viability, most hits filed as cytotoxic. 360,000 compounds, 1.6% hits. AID 686970;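 note: NT is the 2HG producing partner of a matched IDH1 knockdown line; 0% = DMSO-treated cells and -100% = media-only wells without cells; nearly all actives have a fitted effect of over 55% in size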
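Luminescent CellTiter-Glo readout after 48 hours of compound exposure at 37 degrees C defined viability of HT-1080-NT cells. Activity was normalized to DMSO wells and cell-free media wells; concentration-response curves were fitted and assigned curve classes.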
TGFb inhibitor: TGF-b pathway inhibition; 410,000 compounds, 1.2% hits; AID 588855; HepG2 CAGA-GFP TGF-b/SMAD3 reporter, GFP fluorescence, 18 h; TGF-beta stimulated, 500 pg/mL final; Potency, µM (series often up to 46.1 µM), inactives show at the top dose activity, negative = inhibition, hits mostly inhibitors; note: % is set by controls: 0 for no effect and ±100 for the full control effect; nearly all actives have a fitted effect of over 65% in size
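Smad-responsive CAGA-GFP expression was quantified in HEPG2 cells exposed to compounds and 500 pg/mL final TGF-beta for 18 h at 37 degrees C; unstimulated wells defined full inhibition.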
HT1080 IDH1KD tx: HT-1080 IDH1 knockdown cell toxicity (counter line) | HT-1080 IDH1 knockdown viability, ATP luminescence, 48 h | Potency, µM (series often up to 46.1 µM), without a hit: at the top dose activity, negative = toxicity, actives largely listed as cytotoxic | 360,000 compounds, 2% hits;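 note: 0% = DMSO wells and -100% = cell-free medium wells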
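Cytotoxicity counter-line: IDH1KD HT-1080, 48 h, CellTiter-Glo. Curves classed by r2, magnitude and activity.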
HepG2 viability: kills HepG2 cells in TGF-b inhibitor counter-screen; HepG2 CAGA-GFP viability, ATP luminescence, 18 h; Potency, µM (series often up to 46.1 µM), inactives show top-dose activity change, negative = cytotoxicity, usual class: cytotoxic; 410,000 compounds, 0.76% hits; AID 588856
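HepG2 CAGA-GFP cells (1000/well, DMEM with 1% FBS) received compound, then TGF-beta at 500 pg/mL final, and were incubated 18 hours at 37 degrees C. Viability was read by CellTiter-Glo luminescence. Media-only wells were set as complete cell-killing and DMSO as no toxicity.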
KB-V1 cytotox: KB-V1 MDR subline cytotoxicity; AID 1347076; 400,000 compounds, 3.4% hits; Potency, µM (doses to about 46.1 µM), actives largely listed as cytotoxic; KB-V1 MDR cells viability, CellTiter-Glo, 72 h; note: % is set by controls: 0 for no effect and ±100 for the full control effect; nearly all actives have a fitted effect of over 60% in size
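qHTS viability screen in drug-selected KB-V1 MDR cells: 72 h compound treatment at 37 degrees C, ATP luminescence end point.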
* marks the source's active call; other numbers are inactive results; i = inactive; ? = inconclusive; / = no result given; ! = a repeat was not active. Calls come from the whole dose curve; as a rule, active = well fitted curve in the direction sought with a large enough effect; inconclusive = small, poorly fitted or top-dose-only effect, or another doubt; inactive = no such curve, though single readings can be large; an effect the other way counts as inactive or inconclusive. Potency is the fitted concentration of half-maximal effect.

SMILES	KB-3-1 tox	HT1080-NT tox	TGFb inhibitor	HT1080 IDH1KD tx	HepG2 viability	KB-V1 cytotox
CCOC(=O)c1cnc2ccc(C(=O)OC)cc2c1Nc1ccccc1CC	i	/	-4.8%	/	-36.0%	?
COc1cc(Cl)c(C)cc1NC(=O)Cn1ncc2c3ccccc3n(Cc3ccccc3)c2c1=O	i	/	-0.5%	/	2.4%	i
COc1ccc(Cl)cc1NC(=O)N1CCC(CN2CCc3ccccc3C2)CC1	/	/	-26.0%	/	-23.7%	/
Cc1ccccc1-c1noc(N)c1C#N	i	?	-13.0%	10µM*	3.4%	?
CC(C)C(=O)Nc1nc2c(ncn2[C@H]2CC(O)[C@@H](CO)O2)c(=O)[nH]1 (some centres not stated)	?	/	-8.2%	/	-9.7%	i
Cc1ccn2c(Nc3ccccc3C)c(-c3ccccn3)nc2c1	?	14.6µM*	12.6µM*	9.2µM*	15.8µM*!	?
CC1=C(C(=O)Nc2cc(Cl)ccc2C)C(c2ccco2)n2ncnc2N1 (configuration not stated)	i	/	4.8%	/	-10.5%	i
C[C@@H]1CN([C@H](C)CO)C(=O)c2cc(NC(=O)Nc3ccc(C(F)(F)F)cc3)ccc2O[C@H]1CN(C)Cc1ccc(Cl)c(Cl)c1	?	?	11.2µM*	?	-110.7%	?
CCOC(=O)c1nnn(-c2nc(N3CCCC3)nc(N3CCCC3)n2)c1-c1ccccc1	?	0.6%	-2.1%	4.3%	-4.9%	i
Cc1cccc2cc(CN(CC3CCCO3)C(=S)Nc3ccccc3)c(=O)[nH]c12 (configuration not stated)	i	-0.9%	-3.2%	-3.3%	0.0%	3.66µM*
CC(C)C(C(=O)OCC(=O)c1cccc([N+](=O)[O-])c1)N1C(=O)[C@@H]2[C@H]3CC[C@H](C3)[C@@H]2C1=O (some centres not stated)	i	11.1%	2.1%	8.2%	11.2%	20.6µM*
Cc1ccc(CN(Cc2ccco2)C(=O)c2ccccc2Cl)o1	/	/	-46.5%	/	-4.4%	/
CCCCC(=O)NC(c1ccc(N(C)C)cc1)c1ccc2cccnc2c1O (configuration not stated)	?	?	?	?	-62.3%	?
CC(=O)c1ccc(NC(=O)c2cnc(N3CCCC3)nc2C)cc1	i	/	?	/	-2.7%	i
Cc1cc(Cl)ccc1NC(=O)C1CCCN(c2nnc(C)c3c(C)n(-c4ccccc4)nc23)C1 (configuration not stated)	i	/	-0.8%	/	9.7%	i
N#Cc1ccsc1NC(=O)CN1CCN(c2ccc(O)cc2)CC1	i	?	3.2%	-6.2%	-0.5%	i
CCn1nnc(NC(=O)COc2ccc([N+](=O)[O-])cc2)n1	i	-12.8%	8.6%	-7.0%	17.4%	i
O=S1(=O)CCN2C(=N1)Sc1c2ccc2c1CCCC2	i	6.6%	18.4%	-13.7%	-3.7%	4.61µM*
N#CC(=Cc1ccc(-c2ccccc2)cc1)C(=O)c1ccccc1	i	-0.4%	-28.4%	-9.4%	-39.9%	i
COc1ccc(N2CCN(C(=O)CN3CCN(c4nc(-c5ccc(F)cc5)cs4)CC3)CC2)cc1	23.1µM*	-6.5%	-8.4%	2.5%	-2.3%	?
CCOC(=O)c1ccc2nc(NC(=O)C(C)C)sc2c1	i	-0.8%	?	1.7%	-28.1%	i
CCOc1c(Cl)cc(C(=O)Nc2ccccc2-c2ccccc2)cc1Cl	?	-1.7%	-22.4%	-16.3%	7.7%	20.6µM*
N#CC1=C(N)N2C(=C(C#N)C1c1cccc(Br)c1)Nc1ccccc12 (configuration not stated)	?	?	3.16µM*	?	-50.2%	5.8µM*
CCOc1ccc(C(=O)Nc2ccc(-c3nc4ccccc4o3)cc2)cc1[N+](=O)[O-]	i	/	/	/	/	?
O=C(NC1CCCCCCC1)c1cc(COc2ccc3ncccc3c2)on1	2.59µM*	-15.1%	?	-19.8%	-11.8%	1.84µM*

Source: PubChem (National Center for Advancing Translational Sciences (NCATS))
